# From PubChem BioAssay (NCI)
# This is part of a sample that, as a whole, favours compounds with a hit. Of some 79,000 tested, about 15% had one in any assay. Values without a mark were called inactive. Active and inactive are the calls of the source. Cut-off read from the data, not from the text of the source: active = growth inhibition above about 70%; inactive = the rest. Where a SMILES comes first, the peptide text is derived from it. [ ]: non-standard residue; d: D form. ξ: configuration not given here. ξPhe(4-N(CH2CH2Cl)2) = NC(Cc1ccc(N(CCCl)CCCl)cc1)C(=O)O
# What was measured:
# [1] = NCI Yeast Anticancer Drug Screen. Data for the rad50 strain (AID 155);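 note: 0% = growth of vehicle-only cultures of the same strain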; details: S. cerevisiae rad50 strain growth inhibition; at 50.0 µM; active compounds read high
# Procedure, shortened: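 Genetically altered yeast (DNA repair pathway); compound treatment; growth inhibition vs vehicle ctrl.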
# [2] = NCI Yeast Anticancer Drug Screen. Data for the mec2-1 strain (AID 157); details: S. cerevisiae mec2-1 strain, at 50.0 µM, active compounds read high
# Procedure, shortened: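 Mutant yeast (mec2-1) grown with compound; growth inhibition relative to vehicle control reported.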
# [3] = NCI Yeast Anticancer Drug Screen. Data for the sgs1 mgt1 strain (AID 161);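 note: 0% = growth of cultures given vehicle only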; details: S. cerevisiae sgs1 mgt1 strain, at 50.0 µM, active compounds read high
# Procedure, shortened: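 Yeast cells carrying a defined DNA-repair defect were exposed to test compounds. Growth inhibition was measured relative to vehicle-treated controls.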
# [4] = NCI Yeast Anticancer Drug Screen. Data for the cln2 rad14 strain (AID 165);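 note: 0% = growth equal to vehicle treated cultures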; details: S. cerevisiae cln2 rad14 strain, at 50.0 µM, active compounds read high
# Procedure, shortened: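 Readout is yeast growth inhibition versus vehicle-treated controls, using a strain with cln2 and rad14 alterations exposed to compound.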
# [5] = NCI Yeast Anticancer Drug Screen. Data for the bub3 strain (AID 167); details: S. cerevisiae bub3 mutant strain, at 50.0 µM, active compounds read high
# Procedure, shortened: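 Yeast carrying a defined mutation is treated with each compound, and growth is compared with that of vehicle-exposed cells to give inhibition.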
# [6] = NCI Yeast Anticancer Drug Screen. Data for the mlh1 rad18 strain (AID 175); details: S. cerevisiae mlh1 rad18 strain growth inhibition; at 50.0 µM; active compounds read high
# Procedure, shortened: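 Genetically defined yeast (DNA repair-deficient) exposed to compounds; growth inhibition determined relative to vehicle.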
SMILES,growth inhibition [1] [%],growth inhibition [2] [%],growth inhibition [3] [%],growth inhibition [4],growth inhibition [5] [%],growth inhibition [6] [%]
C/C=C/C(C)C1(CCC)C(=O)NC(=O)NC1=O (stereo unspecified),0.35,2.6,-3.8,-37.2%,8.5,-3.8
COC1C(OC(=O)/C=C/C=C/C=C/C=C\C(=O)O)CCC2(CO2)C1C1(C)OC1CC=C(C)C (stereo unspecified),9.95,-1,-19.3,0.95%,-8.7,24.1
CCC(CC)C(=O)Cl,-3.8,-4.6,-33.2,-13.1%,-1.35,-22.9
Cc1ccc(C)c(NP(=O)(Nc2cc(C)ccc2C)N(CCCl)CCCl)c1,30.2,-4.4,30.2,8.1%,9.8,-8.55
O=[N+]([O-])c1ccc(/C=C/c2cc(Cl)ccc2S(=O)(=O)F)c(Cl)c1,2.6,-0.85,6.8,13.4%,12.9,-4.35
CCOC(=O)C(Cc1ccc(N(CCCl)CCCl)cc1)NC(=O)C(Cc1ccccc1)NC(=O)C(NC(=O)CNC(=O)C1CCCN1)C(C)C (stereo unspecified) (H-PGVF[ξPhe(4-N(CH2CH2Cl)2)]-OEt; configuration not given here),-4.6,11.8,20.3,3.35%,6.1,29.6
O=C1NC(=S)NC(=O)C1=Cc1cc2c(cc1[N+](=O)[O-])OCO2,0.45,-4.2,4.4,15.1%,7.95,-7.8
COc1ccc2c(c1)C1(C=N2)CCN(C(C)=O)CC1,3.25,-17.1,-16.4,17.1%,-9.75,-24.8
CN(C)/N=C/c1c[nH]c2ccccc12,-13.9,-13.8,-20.1,0.5%,-17.7,-8.4
CC1=NCCc2c1[nH]c1cc(O)ccc21,6.65,-28.1,-12.6,-3.85%,-15.6,4
CCCOC(C(=O)OC1CCC2CCC1N2C)(c1ccccc1)c1ccccc1 (stereo unspecified),5.4,-0.5,17.8,13.8%,28.8,32.9
CCC1(C(C)C=C(C)C)C(=O)NC(=O)NC1=O (stereo unspecified),-28.6,-12.4,-4.75,1.45%,10.3,-10.2
CC(C)C(O)(C(=O)OCC1=CCN2CCC(O)C12)C(C)O (stereo unspecified),2.55,0.1,25.1,9.55%,12.6,8.5
CC(=O)Nc1cc([As](=O)(O)O)ccc1O,31.6,14.3,31.8,-28.2%,9.85,33.8
O=C(O)c1cccc([As]=[As]c2cccc(C(=O)O)c2)c1 (stereo unspecified),8.4,-9.35,-8.75,83.2% (active),-65.3,1
O=[N+]([O-])c1cc(Cl)c(Cl)c([N+](=O)[O-])c1Cl,-7.05,-18.3,6.4,-23.8%,-1.95,6.8
O=C1NC(=S)N/C1=C/c1ccccc1O,12.3,6.65,-27.6,-14.8%,-27.7,-42.4
Cc1cc(C)c(O)c(CN2CCCCC2)c1,4.35,13.1,32.8,-4%,19.6,14.5

SMILES,growth inhibition [1] [%],growth inhibition [2] [%],growth inhibition [3] [%],growth inhibition [4],growth inhibition [5] [%],growth inhibition [6] [%]
Cc1nnn[n-]1.N.N.N.N.N.[Cl-].[Co+3],3.15,-6.95,-9.55,2.4%,-0.15,-16.5
CC1(C)CN=C(Nc2ccc(F)c(Cl)c2)S1,12.9,1.15,-17.9,9.8%,-24.7,-35.4
CCCCCCP(=O)(O)O.[Zn+2],-33.9,-21.8,-9.65,-9.9%,-35.1,-8.75
N=P(c1ccccc1)(c1ccccc1)c1ccccc1.[Cr+6].[N-]=C=S.[N-]=C=S.[N-]=C=S.[N-]=C=S.[NH2-].[NH2-],3.95,-2.55,-3.6,-3.35%,-2.1,0
CC(=O)CC(C)=O.CC(=O)CC(C)=O.[Co],-31.9,-41,-8,-133%,-52.3,0.7
CC1=C(C)C(=O)OC(C(C)(O)C2(O)CCC3(O)C4CC(Cl)C5(O)C(O)C=CC(=O)C5(C)C4CCC32C)C1 (stereo unspecified),7.8,-37.3,-18.7,-3.2%,-15.9,-52.2
O=C(O)CNCP(=O)(O)O,-31.4,-23.1,-52.1,-15.1%,-46.8,-20
O=C1NC(=S)NC(=O)C1=Cc1ccc2ccccc2n1,-7.9,-0.6,1.55,8.4%,-6.35,-16.4
OCCN1CCN(c2cccc(Cl)c2)CC1,-7.5,-12.7,-34.6,-11.1%,-8.05,-4.8
[C-]#[O+].[C-]#[O+].[C-]#[O+].[W].c1ccc([PH+](CC[PH+](c2ccccc2)c2ccccc2)CC[PH+](c2ccccc2)c2ccccc2)cc1,0.6,-18.7,-1.8,3.45%,3.85,2.6
CCCCOP(=O)(CSCC)OCCCC,-6.2,0.1,-16.6,16.2%,14.9,-1.4
CCCCCCCCCCOC(=O)c1ccccc1C(=O)OCCCCCCCCCC,-22,-23.9,-13.8,17.3%,-11.2,-24.6
CC(CO)([N+](=O)[O-])[N+](=O)[O-],7.45,4.75,-0.05,-0.1%,4.8,7.35
C(=NCCN1CCOCC1)=NC1CCCCC1,-22.4,-3.25,-10.9,-21.1%,-58.1,-16.1
CNC(Cc1ccccc1)c1cccc(OC)c1O (stereo unspecified),-7.55,-25.6,-53.6,-28.4%,-14.2,-10.8
C[n+]1ccccc1-c1ccc[n+](CCCCC[n+]2cccc(-c3cccc[n+]3C)c2)c1,4.45,-8.6,-5.5,-22.4%,-1.5,8.15
CCCC[C@@H]1CCN2C[C@@H](O)[C@@H](O)[C@@H]2[C@H]1O,-2.4,5.65,-9.45,11.7%,12.2,-12.9
[C-]#[N+]CS(=O)(=O)c1ccc(C)cc1,-17.4,-11.1,-7.3,11.1%,3.85,1.4
